Test results published in PubChem BioAssay (NCATS).
Results filed as inconclusive are left out. A call without a number means that no potency is given here. The source holds several records for some structures; these can differ, active in one and inactive in another. Unmarked numbers belong to inactive results. The source made the active and inactive calls. Calls come from the whole dose curve; as a rule, active = well fitted curve in the direction sought with a large enough effect; inconclusive = small, poorly fitted or top-dose-only effect, or another doubt; inactive = no such curve, though single readings can be large; an effect the other way counts as inactive or inconclusive.

Legend:
[1] = system: Zika virus NS2B-NS3 protease; assay: Primary screen GU AMC qHTS for Zika virus inhibitors (AID 1347154); note: nearly all actives have a fitted effect of over 70% in size
Procedure, shortened: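 Fluorogenic AMC-substrate cleavage by noncovalent NS2B-NS3 protease complex (25 nM, pH 8.0 Tris buffer with Tween 20) followed for 15 minutes at room temperature (~20% conversion). Percent inhibition from ex340/em450 signal change, fitted by 4-parameter Hill equation.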

[2] = Primary qHTS for small molecule stabilizers of the endoplasmic reticulum resident proteome: Secreted ER Calcium Modulated Protein (SERCaMP) assay (AID 1508630); note: potency is the fitted concentration of half-maximal effect
Procedure, shortened: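 GLuc-SERCaMP-expressing SH-SY5Y cells, pretreated 16 h with compound, are challenged with thapsigargin to empty ER calcium stores; after 4 h, coelenterazine is added directly to the medium and luminescence is imaged.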

Structure (SMILES) | Potency [1] | Potency [2] | activity change, negative = inhibition [1] | activity change, negative = inhibition [2]
CC(C)n1cnc2c(NCc3ccccc3)nc(NCCO)nc21 | inactive | inactive |  | 
CC(C)C(N)C(=O)O (stereo not drawn) | inactive | inactive |  | 
CCCCCCCC/C=C\CCCCCCCC(=O)OCC(CO)OC(=O)CCCCCCC/C=C\CCCCCCCC (stereo not drawn) |  |  | -0.778% [at 6.83 µM] | 17.1% [at 3.88 µM]
CC[C@H](C)[C@H](NC(=O)[C@H](CCCN=C(N)N)NC(=O)[C@H](CCCN=C(N)N)NC(=O)[C@H](CC(C)C)NC(=O)[C@H](Cc1ccccc1)NC(=O)CNC(=O)CN)C(=O)N[C@@H](CCCN=C(N)N)C(=O)N1CCC[C@H]1C(=O)N[C@@H](CCCCN)C(=O)N[C@@H](CC(C)C)C(=O)N[C@@H](CCCCN)C(=O)O |  |  | 11.9% [at 6.83 µM] | -2.68% [at 3.88 µM]
CN1C/C(=C/c2ccc(B(O)O)cc2)C(=O)/C(=C/c2ccc(B(O)O)cc2)C1 | inactive | inactive |  | 
NC(N)=NCCC[C@H](NC(=O)[C@@H](N)Cc1ccc(O)cc1)C(=O)O |  |  | 2.03% [at 6.83 µM] | -11.6% [at 3.88 µM]
CC(C)c1cnc(NC(=O)Cc2ccccc2)s1 | inactive | inactive |  | 
CCOC(=O)C12CC1/C(=N\O)c1ccccc1O2 (stereo not drawn) | inactive | inactive |  | 
CNC(=S)NCCCCc1cnc[nH]1 | inactive | inactive |  | 
C[C@H](N)CCCP(=O)(O)O | inactive | inactive |  | 
CC(C)[C@@H]1NC(=O)[C@H](Cc2ccccc2)NC(=O)[C@@H](CC(=O)O)NC(=O)CNC(=O)[C@H](CCCNC(=N)N)NC1=O | inactive | inactive |  | 
C=C1/C(=C\C=C2/CCC[C@]3(C)C([C@H](C)CCCC(C)(C)O)CC[C@@H]23)C[C@@H](O)C[C@@H]1O (stereo partly drawn) |  |  | 14.5% [at 6.83 µM] | -19.4% [at 3.88 µM]
CCCCC/C=C\C/C=C\C/C=C\C/C=C\CCCC(=O)O[C@@H](CO)COCCCCCCCCCCCCCCCC |  |  | 9.81% [at 6.83 µM] | -14% [at 3.88 µM]
Clc1ccc2ncnc(NCc3ccc4c(c3)OCO4)c2c1 | inactive | inactive |  | 
COCCCCCCCCCCCC(=O)O |  |  | 13.2% [at 6.83 µM] | -27.3% [at 3.88 µM]
COC(=O)[C@@H]1[C@H]2C[C@H]3c4[nH]c5ccccc5c4CCN3C[C@H]2CC[C@@H]1O | inactive | inactive |  | 
COc1ccc(CC(N)C(=O)NC2C(O)[C@H](n3cnc4c(N(C)C)ncnc43)O[C@@H]2CO)cc1 (stereo partly drawn) | inactive | inactive |  | 
CC(=O)N[C@@H](CSC/C=C(\C)CC/C=C(\C)CC/C=C(\C)CCC=C(C)C)C(=O)O | inactive | inactive |  | 
COC(=O)/C=C/c1cccc(N(Cc2ccc(-c3ccc(N(C)C)cc3)cc2)C(=O)C2CCCCC2)c1 | inactive | inactive |  | 
CCCCCCCCCCCCCCCC(=O)N[C@@H](COP(=O)(O)O)C(=O)O |  |  | 6.63% [at 6.83 µM] | 2.76% [at 3.88 µM]
O=C(O)[C@@H]1CN[C@@H](C(=O)O)C1 | inactive | inactive |  | 
CCCCC/C=C\C\C=C/C=C/C=C/[C@@H](SC[C@H](NC(=O)CC[C@H](N)C(=O)O)C(=O)NCC(=O)O)[C@@H](O)CCCC(=O)O |  |  | 8.51% [at 0.59 µM] | -14.5% [at 0.478 µM]
CC(O)[C@@H](N)C(=O)O (stereo partly drawn) | inactive | inactive |  | 
CC(C)OC(=O)c1cn(Cc2c(F)cccc2F)c2sc(-c3ccc(NC(=O)C(C)C)cc3)c(CN(C)Cc3ccccc3)c2c1=O | inactive | inactive |  | 
CCCCCCCCCCCCC/C=C/[C@@H](O)[C@@H](N)CO | inactive | 1.12 µM (active) |  | -29.5% [at 3.88 µM]
CCCCCCCCCC(=O)N[C@H](CN1CCOCC1)[C@H](O)c1ccccc1 |  |  | 6.71% [at 6.83 µM] | 9.26% [at 3.88 µM]
